The entries come from a sample that favours hits as a whole.
ST2 inh – blocks human ST2 binding to IL-33 | Q01638 | AlphaLISA ST2-Fc/biotin-IL-33 interaction, 1 h | inhibition, % for hits at 17 µM | hit rate 2.3% among 78,000 | AID 1259354; in the data active = inhibition above about 30%
Target sequence (Q01638 whole entry, looked up): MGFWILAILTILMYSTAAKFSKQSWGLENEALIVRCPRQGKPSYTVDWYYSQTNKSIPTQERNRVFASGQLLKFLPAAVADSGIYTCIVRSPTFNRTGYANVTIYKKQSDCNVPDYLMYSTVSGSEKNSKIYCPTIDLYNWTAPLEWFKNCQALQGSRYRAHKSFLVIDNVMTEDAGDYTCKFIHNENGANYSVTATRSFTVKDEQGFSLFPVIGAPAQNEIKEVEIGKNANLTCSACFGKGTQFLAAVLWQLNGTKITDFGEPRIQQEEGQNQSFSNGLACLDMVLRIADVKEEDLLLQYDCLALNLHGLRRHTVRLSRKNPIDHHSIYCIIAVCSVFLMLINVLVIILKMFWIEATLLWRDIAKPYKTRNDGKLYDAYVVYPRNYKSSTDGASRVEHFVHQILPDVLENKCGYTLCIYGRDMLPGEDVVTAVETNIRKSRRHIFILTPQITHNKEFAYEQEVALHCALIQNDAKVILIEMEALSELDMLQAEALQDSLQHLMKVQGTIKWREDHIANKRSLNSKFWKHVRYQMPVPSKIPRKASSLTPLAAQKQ
* hit, by the source's call; i = inactive; ! = not active in a repeat.

SMILES | ST2 inh
COc1cc(NC(=O)c2ccc(-c3ccccc3)cc2)c(OC)cc1Cl | i
CCOC(=O)c1nn(CCc2ccc(OC)cc2)c2c1CN(CCC(=O)OC)CC2 | i
Fc1ccc(C2(c3noc(CCc4nc(Cl)n[nH]4)n3)CCOC2)cc1 (configuration not stated) | i
CNC(=O)CN1C(=O)/C(=C/c2ccccc2C)Sc2ccccc21 | i
CCn1c(-c2ccc(S(=O)(=O)N3CCCCC3)cc2)csc1=Nc1ccccc1OC | 61%*
O=C1c2cccc([N+](=O)[O-])c2C(=O)N1c1nc2ccccc2s1 | i
Nc1ncnc(N2CCOCC2)c1[N+](=O)[O-] | i
CCOC(=O)C(C)Sc1nc2c(c(-c3cccs3)c1C#N)CCCC2 (configuration not stated) | i
CC1=CC(C)C2C(=O)N(c3cccnc3)C(=O)C2C1 (configuration not stated) | i
O=C(O)CCC(=O)Nc1ccc(F)c(F)c1 | i
N#Cc1c(N=CC2C(=O)c3ccccc3C2=O)sc2c1CCCC2 | i
COc1c(F)ccc(C(=O)N2C[C@H](N)C[C@H]2C(=O)NC(C)C)c1F | i
CCCc1[nH]ncc1C(=O)N1CCCC(N2CCN(c3ccccc3F)CC2)C1 (configuration not stated) | i
CCOc1cc(C=C2C(=O)OC(C)(C(C)(C)C)OC2=O)ccc1OC (configuration not stated) | i
Nc1ccc(-c2cc(-c3ccccc3)nc(-c3ccc(N)cc3)n2)cc1 | i
O=C(CC[C@@H]1CNC(=O)[C@@H]2C[C@H](NC(=S)NCCN3CCOCC3)CN12)NCc1ccccc1 | 31%*
CN(Cc1ccccc1)c1ncccc1CNC(=O)C1(C)CCCO1 (configuration not stated) | 35%*
COc1ccccc1/C=C1\C(=O)N(c2ccc(Cl)c(Cl)c2)N=C1C | i
c1ccc(COc2cccc(CN3CCN(c4ncccn4)CC3)c2)cc1 | i
O=C1Nc2ccccc2N(O)N1c1ccc(Cl)c([N+](=O)[O-])c1 | i
Nc1ccc(-c2c3ccccc3nc3cc(N)ccc23)cc1 | 61%*
COc1ccc(Cc2ccc(OC)cc2)cc1 | i
CCOc1cc(C(=O)N(c2ccc(C)c(C)c2)C2C=CS(=O)(=O)C2)cc(OCC)c1OCC (configuration not stated) | i
Cc1ccc(NC(=O)c2ccc(C)c(S(=O)(=O)Nc3ccccn3)c2)cc1 | i
O=C(CN1C(=O)/C(=C\c2ccc(Cl)cc2)Sc2ccccc21)NCc1ccccn1 | 42%*
SMILES | ST2 inh
COc1cccc(OCCOc2ccc(F)cc2)c1 | i
CCN(CC)c1ccc(C(Nc2ccccn2)c2ccc3cccnc3c2O)cc1 (configuration not stated) | 36%*
O=C1Nc2ccc(Br)cc2C(=O)N2CCN(C(=O)c3ccccc3)C[C@H]12 | i
CCCCOC(=O)C1=C(C)Nc2ncnn2C1c1cc(Br)ccc1OC (configuration not stated) | i
CC(C)CCNC(=O)C1c2c(n(C)c3ccccc23)SCC(=O)N1c1ccc(F)cc1 (configuration not stated) | i
O=C(CSc1nccn1Cc1ccccc1)c1ccc(F)cc1 | i
Fc1ccc2c(c1)Sc1ccccc1N2 | 36%*
COc1ccc(S(=O)(=O)N2CCCC2)cc1 | i
COc1ccccc1NC(=O)c1ccc(OC)c(OC)c1 | i
O=C(CNS(=O)(=O)c1cccs1)N1CCN(C2CCCCC2)CC1 | i
c1ccc(CN2CCC[C@H]2c2nc(-c3ccc(OC4CCCCC4)nc3)no2)nc1 | i
CCOC(=O)C(CC)Sc1nc2c(c(=O)n1-c1ccc(C)cc1)SCC2 (configuration not stated) | i
CC(C)C1CN(C(=O)c2cc(-c3ccncc3)n[nH]2)CCC(=O)N1CC1CC1 (configuration not stated) | i
COc1cc(-c2[nH]nc3c2C(c2ccccc2Cl)C(C#N)=C(N)O3)cc(OC)c1OC (configuration not stated) | i
N#C/C(=C\Nc1ccccc1F)c1nc(-c2cc3cc([N+](=O)[O-])ccc3oc2=O)cs1 | i
O=C(O)C1=CC(=C(c2ccc(O)c(C(=O)O)c2)c2ccc(O)c(C(=O)O)c2)C=CC1=O | 89%*
NC1CC(=O)N(C2CCCCCC2)C1 (configuration not stated) | i
O=[N+]([O-])c1ccc(N2CCN(S(=O)(=O)Cc3ccccc3)CC2)cc1NCc1cccnc1 | i
O=[N+]([O-])c1ccc(N2CCN(Cc3cccnc3)CC2)cc1 | i
COc1ccc(N=Cc2c(O)n(-c3ccccc3OC)c(=O)c3ccccc23)c(OC)c1 | 31%*
O=C(CCN1C(=O)c2ccccc2C1=O)Nc1ccc(S(=O)(=O)Nc2nccs2)cc1 | i
O=C(Nc1ccc(O)cc1)C1CC=CCC1 (configuration not stated) | 34%*
O=C(Nc1nc(-c2ccc3c(c2)OCO3)cs1)c1cc(=O)c2ccccc2o1 | 45%*!
N#Cc1c(C(F)(F)F)cc(-c2cccs2)nc1SCC(=O)Nc1ccc([N+](=O)[O-])cc1 | 38%*
Cc1ccc(-c2cnc3ccccc3n2)cc1[N+](=O)[O-] | i
SMILES | ST2 inh
Cc1ccc(C(=O)Nc2cc(Cl)ccc2C)cc1 | i
Cc1c(N=Cc2ccccc2O)c(=O)n(-c2ccccc2)n1C | i
COc1cccc(N2C(=O)CC(Nc3ccc(N4CCOCC4)cc3)C2=O)c1 (configuration not stated) | 47%*
O=C(Nc1ccc(Br)cc1)c1ccc(Cl)cc1Cl | i
O=S(=O)(c1ccc(Br)cc1)N1CCN(Cc2ccccc2)CC1 | i
CC(=O)N1c2c(cc(Br)cc2S(=O)(=O)Nc2ccc(C(C)C)cc2)CC1C (configuration not stated) | i
C=C(C)Cn1cnc(-c2ccccc2)c1-c1c(C)n(C)n(-c2ccccc2)c1=O | i
Cc1ccc(-n2c(SCC(=O)Nc3cccc(Cl)c3)nc3c(c2=O)SCC3)cc1 | 31%*
O=C(c1cccc(C(F)(F)F)c1)C1CCCN(C(=O)/C=C/c2ccccn2)C1 (configuration not stated) | i
CCCCN1C(=O)/C(=c2\sc3nc(-c4ccc(OC)cc4)nn3c2=O)c2ccccc21 | i
Nc1c(Oc2ccccc2)c(Oc2ccccc2)c(N)c2c1C(=O)c1ccccc1C2=O | 92%*
Nc1ccc(Cl)c(NC(=O)CC(=O)c2ccccc2)c1 | i
O=c1cnnc(Nc2ccc(Br)cc2)[nH]1 | i
COc1cccc(NC(=O)CSc2c3c(nc4ccccc24)CCC3)c1 | i
CC1CCCC(C)N1C(=O)c1cc(-c2ccc(Cl)cc2)on1 (configuration not stated) | i
CO[C@H]1COC[C@@H]1NC(=O)C1(Oc2ccc(Cl)cc2)CCNCC1 | i
COc1ccc2c(c1)CCC1C2CC[C@@]2(C)C1CC[C@@H]2NCCCCCCN1C(=O)C=CC1=O (some centres not stated) | 46%*
CC1=C(C(=O)Nc2cc(C)ccn2)C(c2ccc3c(c2)OCO3)C2=C(CC(C)(C)CC2=O)N1 (configuration not stated) | i
CC(C)N(CC1CC1)C(=O)C[C@@H]1C[C@@H]2C=C[C@H]1C2 | i
O=C1NC[C@@H](CCC(=O)N2CCOCC2)N2C[C@@H](NC(=S)NCc3ccco3)C[C@@H]12 | i
CCCCNC(=O)C1(O)c2cc(Br)ccc2NC(=O)N1c1ccccc1 (configuration not stated) | i
CC(C)(C)NC(=O)NCCc1nc2cccnc2n1Cc1ccccc1 | i
CCOC(=O)C(C)Sc1nc2c(c(=O)n1-c1ccc(Cl)cc1)SCC2 (configuration not stated) | i
CCOC(=O)N1CCN(C(=O)c2ccc(N3CCC(NCCc4cccs4)CC3)cc2)CC1 | i

Screens from PubChem BioAssay.
